Assay outcomes (PubChem)
UDG counterscr – Primary qHTS assay for inhibitors of Activation Induced Cytidine Deaminase (AID): UDG Counterscreen signal | Uracil-DNA glycosylase | FRET deamination/UDG coupled assay, UDG read, 4 h | Potency, µM (doses to about 115 µM), usual class: inhibitors | actives 0.14% (n = 91,000); note: nearly all actives have a fitted effect of over 65% in size
AID inh – Primary qHTS assay for inhibitors of Activation Induced Cytidine Deaminase (AID): AID signal; Single-stranded DNA cytosine deaminase (Homo sapiens), Q9GZX7; AID deamination FRET fluorescence, UDG-coupled, 4 h; Potency, µM (top dose mostly 115 µM), hits mostly inhibitors; actives 0.32% (n = 91,000); note: nearly all actives have a fitted effect of over 25% in size
Target sequence (Q9GZX7 whole entry, looked up): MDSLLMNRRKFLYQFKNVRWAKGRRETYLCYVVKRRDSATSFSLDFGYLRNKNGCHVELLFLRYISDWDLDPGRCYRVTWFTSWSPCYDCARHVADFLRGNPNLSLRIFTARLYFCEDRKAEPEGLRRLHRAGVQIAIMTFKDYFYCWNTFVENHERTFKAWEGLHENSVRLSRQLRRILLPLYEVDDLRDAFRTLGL
Large screens that a line does not name were inactive. Compounds with a hit are over-represented: about 0.4% of the library has one in this group of screens. Calls come from the whole dose curve; as a rule, active = well fitted curve in the direction sought with a large enough effect; inconclusive = small, poorly fitted or top-dose-only effect, or another doubt; inactive = no such curve, though single readings can be large; an effect the other way counts as inactive or inconclusive.

Cc1cccc(-n2nnnc2C2(NC3CCCCC3)CCCCC2)c1	none
CN1CC[C@@]2(C)c3cc(O)ccc3N(C)C12 (some centres undefined)	AID inh 11µM
CCCOc1ccccc1CCN	none
CCc1ccc(C2SCC(=O)Nc3n[nH]c(C)c32)cc1 (centres undefined)	none
COc1ccc2[nH]c(C)c(CCNCCC3=C(C)CCCC3(C)C)c2c1	none
Cc1ccccc1-n1c(/C=C/c2ccccc2F)nc2ccccc2c1=O	none
O=c1c2ccccc2nc(/C=C/c2cccc3ccccc23)n1-c1ccccc1Cl	UDG counterscr 89µM, AID inh inconclusive
Cc1cccc(/C=C/c2nc3ccccc3c(=O)n2-c2cccc(O)c2)c1	none
CN(N=O)c1ccc(O)c(O)c1	AID inh 25µM
COc1ccccc1C1SCC(=O)Nc2c1c(C)nn2C (centres undefined)	none
Cc1ccc(-n2c(/C=C\c3ccc(F)cc3)nc3ccccc3c2=O)cc1Cl	UDG counterscr 89µM, AID inh inconclusive
NC(Cc1cc(O)c(O)cc1O)C(=O)O (centres undefined)	AID inh 14µM
CCCCC12CN3CC(C)(CN(C1)C3c1ccccn1)C2=O (centres undefined)	none
COc1ccc2c(c[n+](C)c3c4cc5c(cc4ccc23)OCO5)c1OC	AID inh 40µM
C[C@@H]1[C@@H]2Cc3ccc(O)cc3[C@@]1(C)CCN2CC1CC1	none
CN(Cc1cccs1)C(=O)CCl	none
COC(=O)c1ccc(C2SCC(=O)Nc3n[nH]c(C)c32)cc1 (centres undefined)	none
CC1C(c2ccc(F)cc2)=[N+]([O-])C(C)(C(=O)c2ccccc2)N1O (centres undefined)	none
